# Measured values as given in the supplement of paper PMC4022240.
# ± gives the standard deviation.
# Tests used:
# Assay in all cases: peptide microarray binding signal (635 nm), min-max normalized on array (fraction of array maximum); higher = stronger binding
# Conditions in all cases: peptide region: H2B 17-29
# [1] = biological target: T1, HaloTag-ATRX ADD domain (163-292)
# T1 chain: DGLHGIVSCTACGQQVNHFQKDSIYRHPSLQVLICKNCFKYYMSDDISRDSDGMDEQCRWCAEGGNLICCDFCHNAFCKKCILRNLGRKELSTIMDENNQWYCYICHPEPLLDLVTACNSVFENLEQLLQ
# Protocol: (§1)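 Histone 13-mer peptides were synthesized as cellulose conjugates with a C-terminal 20-atom PEG linker and printed in triplicate on nitrocellulose. The sequence given is the unmodified backbone; PTMs (Kme1/2/3, Kac, Sph/Tph, Rme/Rme2a/Rme2s, Rcit) are listed in the label and the 'peptide modifications' condition. Slides were probed at 4 °C for 1 h with biotin-labelled (HQ)5-HaloTag reader fusions (ATRX-ADD, ING2-PHD) then streptavidin-Alexa647, or with rabbit histone antibodies then anti-rabbit Alexa647. The mean 635 nm signal of the triplicate spots was scaled 0-1 between the lowest and highest values on each array.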
# [2] = biological target: HaloTag-ING2 PHD (mouse Ing2 200-280)
# Protocol: as §1
# [3] = biological target: anti-H3K4me3 antibody ab8580
# Protocol: as §1
# [4] = biological target: anti-H3K9me3 antibody ab8898
# Protocol: as §1
# [5] = peptide modifications: H2BK24ac H2BK27ac H2BK28ac, binder concentration: 1:2,000 dilution
# [6] = peptide modifications: H2BK24ac H2BK27ac H2BK28ac, binder concentration: 1:10,000 dilution
# [7] = peptide modifications: H2BK28ac, binder concentration: 1:2,000 dilution
# [8] = peptide modifications: H2BK28ac, binder concentration: 1:10,000 dilution
# [9] = peptide modifications: H2BK24ac, binder concentration: 1:2,000 dilution
# [10] = peptide modifications: H2BK24ac, binder concentration: 1:10,000 dilution
# [11] = peptide modifications: H2BK27ac, binder concentration: 1:2,000 dilution
# [12] = peptide modifications: H2BK27ac, binder concentration: 1:10,000 dilution
# [13] = peptide modifications: H2BK24ac H2BK28ac, binder concentration: 1:2,000 dilution
# [14] = peptide modifications: H2BK24ac H2BK28ac, binder concentration: 1:10,000 dilution
# [15] = peptide modifications: H2BK23ac H2BK27ac, binder concentration: 1:2,000 dilution
# [16] = peptide modifications: H2BK23ac H2BK27ac, binder concentration: 1:10,000 dilution
# [17] = peptide modifications: H2BK23ac, binder concentration: 1:2,000 dilution
# [18] = peptide modifications: H2BK23ac, binder concentration: 1:10,000 dilution
# [19] = peptide modifications: H2BK27ac H2BK28ac, binder concentration: 1:2,000 dilution
# [20] = peptide modifications: H2BK27ac H2BK28ac, binder concentration: 1:10,000 dilution
# [21] = peptide modifications: H2BK23ac H2BK28ac, binder concentration: 1:2,000 dilution
# [22] = peptide modifications: H2BK23ac H2BK28ac, binder concentration: 1:10,000 dilution
# [23] = peptide modifications: H2BK24ac H2BK27ac, binder concentration: 1:2,000 dilution
# [24] = peptide modifications: H2BK24ac H2BK27ac, binder concentration: 1:10,000 dilution
binder,measurement,setting,value
AVTKAQKKDGKKR [H2B 17-29 A V T K A Q K Kac D G Kac Kac R],peptide microarray binding signal,"[1]; peptide modifications: H2BK24ac H2BK27ac H2BK28ac, binder concentration: 50 nM",0.00295 ± 3.3e-05
same,peptide microarray binding signal,"[1]; peptide modifications: H2BK24ac H2BK27ac H2BK28ac, binder concentration: 500 nM",0.00638 ± 0.0005
same,peptide microarray binding signal,"[2]; peptide modifications: H2BK24ac H2BK27ac H2BK28ac, binder concentration: 10 nM",0.0037 ± 7.9e-05
same,peptide microarray binding signal,"[2]; peptide modifications: H2BK24ac H2BK27ac H2BK28ac, binder concentration: 100 nM",0.00716 ± 0.00073
same,peptide microarray binding signal,[3]; [5],0.000944 ± 5.4e-05
same,peptide microarray binding signal,[3]; [6],0.00108
same,peptide microarray binding signal,[4]; [5],0.000634 ± 9.9e-06
same,peptide microarray binding signal,[4]; [6],0.00098 ± 3e-05
AVTKAQKKDGKKR [H2B 17-29 A V T K A Q K K D G K Kac R],peptide microarray binding signal,"[1]; peptide modifications: H2BK28ac, binder concentration: 50 nM",0.00194 ± 4.1e-05
same,peptide microarray binding signal,"[1]; peptide modifications: H2BK28ac, binder concentration: 500 nM",0.00486 ± 0.00024
same,peptide microarray binding signal,"[2]; peptide modifications: H2BK28ac, binder concentration: 10 nM",0.00209 ± 2.4e-05
same,peptide microarray binding signal,"[2]; peptide modifications: H2BK28ac, binder concentration: 100 nM",0.00142 ± 1.5e-05
same,peptide microarray binding signal,[3]; [7],0.000396 ± 7e-06
same,peptide microarray binding signal,[3]; [8],0.000628 ± 6.7e-06
same,peptide microarray binding signal,[4]; [7],0.000166 ± 3.6e-06
same,peptide microarray binding signal,[4]; [8],0.000346 ± 3.8e-06
AVTKAQKKDGKKR [H2B 17-29 A V T K A Q K Kac D G K K R],peptide microarray binding signal,"[1]; peptide modifications: H2BK24ac, binder concentration: 50 nM",0.00295 ± 0.00019
same,peptide microarray binding signal,"[1]; peptide modifications: H2BK24ac, binder concentration: 500 nM",0.00762 ± 0.00062
same,peptide microarray binding signal,"[2]; peptide modifications: H2BK24ac, binder concentration: 10 nM",0.00609 ± 0.00052
same,peptide microarray binding signal,"[2]; peptide modifications: H2BK24ac, binder concentration: 100 nM",0.0283 ± 0.032
same,peptide microarray binding signal,[3]; [9],0.0013 ± 8.9e-05
same,peptide microarray binding signal,[3]; [10],0.000742
same,peptide microarray binding signal,[4]; [9],0.000347 ± 3.5e-06
same,peptide microarray binding signal,[4]; [10],0.000577 ± 6.2e-06
AVTKAQKKDGKKR [H2B 17-29 A V T K A Q K K D G Kac K R],peptide microarray binding signal,"[1]; peptide modifications: H2BK27ac, binder concentration: 50 nM",0.00248 ± 9e-05
same,peptide microarray binding signal,"[1]; peptide modifications: H2BK27ac, binder concentration: 500 nM",0.00624 ± 0.00045
same,peptide microarray binding signal,"[2]; peptide modifications: H2BK27ac, binder concentration: 10 nM",0.00185 ± 3.3e-05
same,peptide microarray binding signal,"[2]; peptide modifications: H2BK27ac, binder concentration: 100 nM",0.00149 ± 4.1e-05
same,peptide microarray binding signal,[3]; [11],0.00126 ± 4.4e-05
same,peptide microarray binding signal,[3]; [12],0.000913 ± 1.6e-05
same,peptide microarray binding signal,[4]; [11],0.000302 ± 3.1e-06
same,peptide microarray binding signal,[4]; [12],0.000404 ± 4.4e-06
AVTKAQKKDGKKR [H2B 17-29 A V T K A Q K Kac D G K Kac R],peptide microarray binding signal,"[1]; peptide modifications: H2BK24ac H2BK28ac, binder concentration: 50 nM",0.00524 ± 0.00097
same,peptide microarray binding signal,"[1]; peptide modifications: H2BK24ac H2BK28ac, binder concentration: 500 nM",0.00786 ± 0.0018
same,peptide microarray binding signal,"[2]; peptide modifications: H2BK24ac H2BK28ac, binder concentration: 10 nM",0.00412 ± 0.00017
same,peptide microarray binding signal,"[2]; peptide modifications: H2BK24ac H2BK28ac, binder concentration: 100 nM",0.00432 ± 0.00035
same,peptide microarray binding signal,[3]; [13],0.00034 ± 3.1e-05
same,peptide microarray binding signal,[3]; [14],0.00131 ± 5.7e-05
same,peptide microarray binding signal,[4]; [13],0.000695 ± 4.4e-05
same,peptide microarray binding signal,[4]; [14],0.000519 ± 5.6e-06
AVTKAQKKDGKKR [H2B 17-29 A V T K A Q Kac K D G Kac K R],peptide microarray binding signal,"[1]; peptide modifications: H2BK23ac H2BK27ac, binder concentration: 50 nM",0.0053 ± 0.00061
same,peptide microarray binding signal,"[1]; peptide modifications: H2BK23ac H2BK27ac, binder concentration: 500 nM",0.00781 ± 0.00049
same,peptide microarray binding signal,"[2]; peptide modifications: H2BK23ac H2BK27ac, binder concentration: 10 nM",0.00722 ± 0.00015
same,peptide microarray binding signal,"[2]; peptide modifications: H2BK23ac H2BK27ac, binder concentration: 100 nM",0.00751 ± 0.001
same,peptide microarray binding signal,[3]; [15],0.0021 ± 0.00039
same,peptide microarray binding signal,[3]; [16],0.000856 ± 8.9e-06
same,peptide microarray binding signal,[4]; [15],0.000604 ± 2e-05
same,peptide microarray binding signal,[4]; [16],0.000923 ± 9.6e-06
AVTKAQKKDGKKR [H2B 17-29 A V T K A Q Kac K D G K K R],peptide microarray binding signal,"[1]; peptide modifications: H2BK23ac, binder concentration: 50 nM",0.00376 ± 0.00013
same,peptide microarray binding signal,"[1]; peptide modifications: H2BK23ac, binder concentration: 500 nM",0.00514 ± 0.0009
same,peptide microarray binding signal,"[2]; peptide modifications: H2BK23ac, binder concentration: 10 nM",0.00424 ± 9.6e-05
same,peptide microarray binding signal,"[2]; peptide modifications: H2BK23ac, binder concentration: 100 nM",0.00666 ± 0.00022
same,peptide microarray binding signal,[3]; [17],0.00051 ± 9.7e-05
same,peptide microarray binding signal,[3]; [18],0.000742
same,peptide microarray binding signal,[4]; [17],0.000498 ± 3.6e-05
same,peptide microarray binding signal,[4]; [18],0.00104 ± 1.1e-05
AVTKAQKKDGKKR [H2B 17-29 A V T K A Q K K D G Kac Kac R],peptide microarray binding signal,"[1]; peptide modifications: H2BK27ac H2BK28ac, binder concentration: 50 nM",0.0047 ± 0.00043
same,peptide microarray binding signal,"[1]; peptide modifications: H2BK27ac H2BK28ac, binder concentration: 500 nM",0.00386 ± 0.00024
same,peptide microarray binding signal,"[2]; peptide modifications: H2BK27ac H2BK28ac, binder concentration: 10 nM",0.00418 ± 6.5e-05
same,peptide microarray binding signal,"[2]; peptide modifications: H2BK27ac H2BK28ac, binder concentration: 100 nM",0.00276 ± 0.00023
same,peptide microarray binding signal,[3]; [19],0.00017 ± 5.6e-06
same,peptide microarray binding signal,[3]; [20],0.00114 ± 1.2e-05
same,peptide microarray binding signal,[4]; [19],0.000544 ± 3e-05
same,peptide microarray binding signal,[4]; [20],0.0011 ± 4e-05
AVTKAQKKDGKKR [H2B 17-29 A V T K A Q Kac K D G K Kac R],peptide microarray binding signal,"[1]; peptide modifications: H2BK23ac H2BK28ac, binder concentration: 50 nM",0.00348 ± 0.00011
same,peptide microarray binding signal,"[1]; peptide modifications: H2BK23ac H2BK28ac, binder concentration: 500 nM",0.00929 ± 0.00055
same,peptide microarray binding signal,"[2]; peptide modifications: H2BK23ac H2BK28ac, binder concentration: 10 nM",0.00442 ± 0.00046
same,peptide microarray binding signal,"[2]; peptide modifications: H2BK23ac H2BK28ac, binder concentration: 100 nM",0.00312 ± 0.00011
same,peptide microarray binding signal,[3]; [21],0.002 ± 0.00012
same,peptide microarray binding signal,[3]; [22],0.000799 ± 8.3e-06
same,peptide microarray binding signal,[4]; [21],0.000529 ± 1.3e-05
same,peptide microarray binding signal,[4]; [22],0.000634
AVTKAQKKDGKKR [H2B 17-29 A V T K A Q K Kac D G Kac K R],peptide microarray binding signal,"[1]; peptide modifications: H2BK24ac H2BK27ac, binder concentration: 50 nM",0.00238 ± 4.6e-05
same,peptide microarray binding signal,"[1]; peptide modifications: H2BK24ac H2BK27ac, binder concentration: 500 nM",0.0059 ± 0.00037
same,peptide microarray binding signal,"[2]; peptide modifications: H2BK24ac H2BK27ac, binder concentration: 10 nM",0.00197 ± 4.6e-05
same,peptide microarray binding signal,"[2]; peptide modifications: H2BK24ac H2BK27ac, binder concentration: 100 nM",0.00177 ± 6.2e-05
same,peptide microarray binding signal,[3]; [23],0.00138 ± 0.0002
same,peptide microarray binding signal,[3]; [24],0.000685 ± 7.2e-06
same,peptide microarray binding signal,[4]; [23],0.000227 ± 4.1e-06
same,peptide microarray binding signal,[4]; [24],0.000346 ± 3.8e-06
